According to PubChem BioAssay (NCI):
The panel holds about 83,000 compounds, 20% with a hit somewhere; the sample as a whole holds those more often.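 Single-concentration screen, 48 h exposure, 96-well plates. Endpoint: percent growth. Below 10 = active.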 A number with no mark means an inactive call. The source made the active and inactive calls.

Experiments:
Assay in all cases: NCI-60 one-dose screen, 48 h (100 = growth as untreated, 0 = no growth, -100 = all killed)
Details in all cases: 10 µM unless noted
[1] = test system: SK-MEL-2 melanoma
[2] = test system: EKVX NSCLC
[3] = test system: SN12C renal
[4] = test system: UO-31 renal
[5] = test system: TK-10 renal
[6] = test system: ACHN renal
[7] = test system: CAKI-1 renal
[8] = test system: A498 renal
[9] = test system: CCRF-CEM leukemia
[10] = test system: MOLT-4 leukemia
[11] = test system: SR leukemia
[12] = test system: RPMI-8226 leukemia
[13] = test system: OVCAR-8 ovarian
[14] = test system: OVCAR-5 ovarian
[15] = test system: OVCAR-4 ovarian
[16] = test system: SK-OV-3 ovarian
[17] = test system: IGROV1 ovarian
[18] = test system: OVCAR-3 ovarian
[19] = test system: NCI/ADR-RES ovarian

SMILES	growth [1]	growth [2]	growth [3]	growth [4]	growth [5]	growth [6]	growth [7]	growth [8]	growth [9]	growth [10]	growth [11]	growth [12]	growth [13]	growth [14]	growth [15]	growth [16]	growth [17]	growth [18]	growth [19]
Cc1ncsc1-c1ccc(CNC(=O)[C@@H]2C[C@@H](O)CN2C(=O)[C@@H](NC(=O)C2(F)CC2)C(C)(C)C)c(OCCOCCOCCOCCOc2nc(Nc3cc(S(C)(=O)=O)ccc3N[C@@H](c3cccc4c3OC(F)(F)O4)c3ncccc3Cl)nc(N3CCNCC3)n2)c1	112%	80.8%	80.9%	98.5%	109%	98.9%	101%	116%	-9.39% (active)	-5.45% (active)	26.3%	13.6%	98.4%	99%	91.6%	111%	72.2%	89.1%	103%
CSc1ccccc1NC(=O)c1ccc2nn(/C(C#N)=C/c3ccccn3)nc2c1	-67% (active)	-98.5% (active)	-59.2% (active)	-100% (active)	-98.4% (active)	-99% (active)	-87.3% (active)	93.7%	-34.7% (active)	-22.3% (active)	1.1% (active)	-41.9% (active)	-3.76% (active)	-86.8% (active)	-55.6% (active)	42.9%	-67.9% (active)	-87.8% (active)	2.48% (active)
CCCCOc1ccc(NC(=O)c2sc3nc(C)ccc3c2N)cc1	49.2%	6.14% (active)	21.1%	1.84% (active)	-20.1% (active)	-19.3% (active)	26.5%	37.1%	42%	48%	19.1%	32.4%	5.4% (active)	20.1%	1.32% (active)	-15.9% (active)	17.7%	15.5%	-39.3% (active)
O=C(NNc1ccccc1)n1c(=O)c2ccccc2c(=O)n1-c1ccccc1	117%	91.3%	85.9%	81.5%	95%	93.7%	77.2%	101%	99.5%	91.3%	80.8%	102%	96.7%	96.1%	97.6%	85.5%	96.4%	104%	98.3%
C=C1CC[C@@H]2[C@]3(C)COC(c4cn(-c5ccccc5)nc4-c4cccc([N+](=O)[O-])c4)O[C@@H]3CC[C@@]2(C)[C@@H]1C/C=C1/C(=O)OC[C@H]1O (some centres undefined)	-45.2% (active)	-0.625% (active)	3.71% (active)	12.2%	36.9%	-74.5% (active)	38.7%	105%	-1.81% (active)	-3.81% (active)	-16.7% (active)	-42.4% (active)	-38.1% (active)	-24.1% (active)	14%	93%	-25% (active)	15.1%	-42.6% (active)
Cc1c(C(=O)NNC(=O)c2ccc(Cl)cc2)nnn1-c1ccc(Cl)cc1	106%	91.5%	94.7%	74.1%	96.1%	103%	87.2%	105%	88.4%	85.4%	84.4%	95.7%	104%	93.6%	92.4%	82.3%	106%	114%	91.3%
COc1cc(-c2ccc(/C=N/NC(=O)c3[nH]c4ccc(Br)cc4c3-c3ccccc3)s2)cc(OC)c1OC	104%	73.7%	92.6%	96.9%	106%	75.6%	71.6%	130%	73.2%	79.1%	79%	61.1%	80.7%	101%	93.7%	99.6%	95.6%	107%	71.7%
CSc1ccc(C(=O)Nc2ccc3nn(/C(C#N)=C/c4ccccn4)nc3c2)cc1	-77.8% (active)	-96.3% (active)	-45.5% (active)	-100% (active)	-96.7% (active)	-96% (active)	-42.9% (active)	56.8%	-33.8% (active)	-24.9% (active)	-3.69% (active)	-42.5% (active)	-1.48% (active)	-86.2% (active)	15.8%	30.8%	-83% (active)	-92.6% (active)	2.33% (active)
Cn1nc(C(F)(F)F)cc1-c1cc(Cl)c(COc2ccc(Cl)cc2)c(-c2ccc(Cl)c(C(F)(F)F)c2)c1O	-81.6% (active)	-2.8% (active)	-51.4% (active)	-48.4% (active)	3.16% (active)	-5.03% (active)	-15.9% (active)	-11.9% (active)	-34.3% (active)	-23.1% (active)	-32.4% (active)	-39.2% (active)	-25.6% (active)	-1.15% (active)	13.9%	-14.5% (active)	5.06% (active)	-8.73% (active)	-34.8% (active)
CNC(=O)c1cccc(NC(=O)c2ccc3c(c2)nnn3/C(C#N)=C/c2ccccn2)c1	-60.7% (active)	-30.5% (active)	-15.8% (active)	-7.22% (active)	-25.4% (active)	-24.2% (active)	25.7%	115%	-24.5% (active)	-19.2% (active)	-5.41% (active)	-23.6% (active)	10%	19.6%	40.6%	83.4%	-2.48% (active)	-69.2% (active)	84.3%
CC(=O)Oc1ccccc1C(=O)[Se]C(=NC1CCCCC1)NC1CCCCC1	-74.5% (active)	-97.6% (active)	-99.3% (active)	-100% (active)	-98.8% (active)	-73.8% (active)	-97.7% (active)	-5.3% (active)	4.94% (active)	-22.2% (active)	-15.7% (active)	4.77% (active)	-81.8% (active)	-89.6% (active)	-85.9% (active)	-99.1% (active)	-94% (active)	-71.6% (active)	-63.3% (active)
N#Cc1c(-c2ccc(Cl)cc2)nc2n[nH]c(-c3ccc(Cl)cc3)c2c1-c1cccs1	58.6%	30.3%	45.7%	35.1%	97.3%	62.8%	39%	105%	38.1%	3.89% (active)	25.6%	17.7%	66.7%	75.8%	42.3%	54.2%	62%	63.5%	61.1%
N#Cc1c(-c2ccccc2Cl)cc(-c2c[nH]c3ccccc23)[nH]c1=O	49%	68.1%	61.5%	58.7%	102%	63.9%	55.5%	116%	32.2%	34.7%	9.99% (active)	70.7%	87.4%	82.1%	69.6%	87.8%	78.5%	93.8%	82.3%
CSc1ccc(NC(=O)c2ccc3nn(/C(C#N)=C/c4ccccn4)nc3c2)cc1	-89.9% (active)	-99% (active)	-65.7% (active)	-99% (active)	-94.7% (active)	-95.3% (active)	-90.9% (active)	-33.9% (active)	-47.8% (active)	-20.4% (active)	-6.88% (active)	-35.4% (active)	-44.2% (active)	-87.6% (active)	-57.2% (active)	-2.79% (active)	-87.4% (active)	-85% (active)	-35.7% (active)
CSc1ccccc1NC(=O)c1ccc2nnn(/C(C#N)=C/c3ccccn3)c2c1	-86.4% (active)	-95.6% (active)	-99% (active)	-100% (active)	-98.6% (active)	-100% (active)	-88.2% (active)	82.9%	-27.5% (active)	-27.9% (active)	-5.23% (active)	-29% (active)	-86.6% (active)	-95% (active)	-96.5% (active)	63.1%	-81.8% (active)	-81.9% (active)	-44.2% (active)
Cc1c(C(=O)NNC(=O)Nc2ccc(Cl)cc2)nnn1-c1ccc(Br)cc1	109%	88%	103%	75.7%	96.1%	99.7%	83.9%	99.8%	89%	83.5%	89.9%	98.7%	101%	102%	86.4%	79.6%	97.6%	116%	94.4%
